Results reported in PubChem BioAssay AID463212 (Sanford-Burnham Center for Chemical Genomics, 2010).
The campaign covered roughly 330,000 compounds. About 4,400 (1.3%) were called active.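 The calls were made as follows: active = growth inhibition of the mutant yeast at or above 50%; inactive = the rest.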 This excerpt belongs to a sample that is enriched for actives.

assay: growth inhibitors of tim23-1 mutant yeast, primary screen, luminescence, uHTS (AID 463212);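 also: temperature-sensitive mutant grown at 25 °C; plate controls were DMSO-treated mutant yeast for no effect and medium wells lacking yeast for full effect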; details: S. cerevisiae tim23-1 growth, BacTiter-Glo luminescence, 24 h; at 20 µM; hits give high values

SMILES | inhibition
Cc1cc(C)nc(NC2=NCC(=O)N2c2ccc(Cl)cc2)n1 | -5.7% (inactive)
Cc1ccc(OC(=O)c2c(C)nn(-c3ccccc3)c2C)cc1 | 23% (inactive)
COc1ccccc1-c1n[nH]c2c1[C@H](C)CC[C@H]2C(C)C | 53% (active)
O=c1nc2s/c(=C\c3ccco3)c(=O)n2nc1Cc1ccccc1 | 65.5% (active)
COc1ccc(OCCn2ccnc2C)cc1 | -7.96% (inactive)
Cc1ccc(Oc2nc(-c3ccccn3)nc3ccccc23)cc1 | 63.6% (active)
O=[N+]([O-])c1ccc2oc(-c3cccc(O)c3)nc2c1 | 29.8% (inactive)
O=C(COC(=O)c1ccc([N+](=O)[O-])cc1Cl)NC(=O)c1ccccc1 | -6.06% (inactive)
O=C(CC(O)(C(F)(F)F)C(F)(F)F)Nc1ccc(Cl)c(Cl)c1 | 90.6% (active)
CCCCn1c(O)c(N=NC(=O)Cn2c(C(F)(F)F)nc3ccccc32)c2ccccc21 | -27.6% (inactive)
O=C(NC1CC2CCCC(C1)N2C(=O)N1CCCCC1)C1CCCCC1 (centres undefined) | 19.4% (inactive)
Cc1ccccc1C(=O)NC(=S)Nc1ccc(N2CCN(C(=O)c3ccccc3)CC2)cc1 | -0.446% (inactive)
c1ccc(-c2nc(NCc3ccco3)c3ccccc3n2)cc1 | 53% (active)
Cc1cc2ncn(CCCCOc3ccccc3)c2cc1C | 51.5% (active)
CCCCNC(=O)CCn1c(=O)c2ccccc2n(Cc2cc(C)ccc2C)c1=O | -7.13% (inactive)
CC1=NOC(=O)/C1=C\c1ccccc1 | 16.8% (inactive)
Cc1cc(/C=C(/C#N)C(=O)Nc2ccc(Cl)cc2)c(C)n1-c1cccnc1 | 5.94% (inactive)
COc1ccc(Oc2cn[nH]c2-c2ccc(OC)cc2O)cc1 | 66.3% (active)
COc1ccccc1CNC(=O)C1Cc2ccccc2C(=O)O1 (centres undefined) | 17.7% (inactive)
CCC(CC)NC(=O)/C=C/c1cccc([N+](=O)[O-])c1 | 17.4% (inactive)
CCCc1c(C(=O)Nc2ccc(F)cc2)cnn1-c1ccccc1 | 55.9% (active)
CC(C)(C)Nc1nc(-c2ccccn2)nc2ccccc12 | -51.4% (inactive)
CC1(C)C2CCC1(C)C(OC(=O)CCn1ccnc1)C2 (centres undefined) | 13.1% (inactive)
CCc1cccc(C)c1N1C(=O)CN(Cc2ccccc2)C1=S | 46.7% (inactive)
COc1cccc(N2C(=O)CN(Cc3ccccc3)C2=S)c1 | 44.3% (inactive)

SMILES | inhibition
CCOc1ccc(NC(=O)CCC(=O)N/N=C/c2ccc([N+](=O)[O-])s2)cc1 | 79.1% (active)
c1ccc2cc(CCCc3cc4ccccc4cn3)ncc2c1 | 51.6% (active)
CN(c1ccc(OCC(=O)O)cc1)S(=O)(=O)c1ccc2ccccc2c1 | 3.8% (inactive)
Clc1ccc(Nc2ccc3ccccc3n2)cc1 | 84.8% (active)
O=C1CSC(=S)N1c1ccc(Cl)c(Cl)c1 | 53.7% (active)
CC(=O)Nc1ccc(Oc2ccc3c(c2)C(=O)NC3=O)cc1 | -0.541% (inactive)
CCOc1ccccc1NC(=O)c1cc(S(=O)(=O)N2CCC3(CC2)OCCO3)ccc1F | 24.5% (inactive)
NC(=O)C1CCN(C(=O)c2cn(-c3ccccc3)nc2-c2cccnc2)CC1 | -6.01% (inactive)
CCCn1c(N)c(C(=O)CSc2nnc3n2CCCCC3)c(=O)[nH]c1=O | 7.27% (inactive)
COc1cc(/C=C2\SC(=O)NC2=O)ccc1OCc1ccc(Cl)nc1 | -2.95% (inactive)
CCOc1ccc(CN2CCC(n3nccc3NC(=O)C3CC3)CC2)cc1CO | -0.767% (inactive)
CC(C)(C)c1ccc(Oc2ccc(N)cc2)cc1 | 60.7% (active)
COCC(C)OC(=O)c1c(N)n(CCCN2CCOCC2)c2nc3ccccc3nc12 (centres undefined) | 5.92% (inactive)
O=C(c1cc(-c2cccc(O)c2)on1)N1CCc2ccccc2C1 | 50.3% (active)
COc1ccc(OC)c(NC(=O)CN(Cc2ccc(Cl)cc2)S(C)(=O)=O)c1 | 9.4% (inactive)
COC(=O)c1ccccc1NC(=O)CSc1nc2c(c(=O)[nH]1)CCC2 | 16% (inactive)
COc1ccc(N(CC(=O)Nc2cccc3ccccc23)S(C)(=O)=O)c(OC)c1 | 6.45% (inactive)
Cc1cccc(NC(=S)Nc2ccc3cn[nH]c3c2)c1 | -3.63% (inactive)
CCOC(=O)c1c(NC(=O)c2ccc(S(=O)(=O)N(C)CC3CCCO3)cc2)sc2c1CC(C)(C)NC2(C)C (centres undefined) | 24% (inactive)
NS(=O)(=O)c1ccc(CCNC(=O)NC2CCCCC2)cc1 | 8.17% (inactive)
COc1cc(NS(=O)(=O)c2ccc3ccccc3c2)c2ncccc2c1 | 26.4% (inactive)
Cc1ccc(/C=N/NC(=O)CN2CCN(Cc3ccccc3)CC2)s1 | 0.916% (inactive)
Cc1nn(CC(=O)NCc2ccccn2)c(C)c1[N+](=O)[O-] | 24.7% (inactive)
Cc1ccsc1C1C(C#N)=C(N)OC2=C1C(=O)CC(C)(C)C2 (centres undefined) | 15.8% (inactive)
Cc1ccc(S(=O)(=O)NC(=O)N2CCCN(Cc3ccc(F)cc3)CC2)cc1 | -9.12% (inactive)

SMILES | inhibition
O=C(c1[nH]ncc1-c1ccc(Cl)cc1)C1CO1 (centres undefined) | 43.9% (inactive)
Cc1ccc(C(=O)Nc2ccc(NC(=O)c3cccs3)cc2)c(C)c1 | 11.9% (inactive)
Cc1ccc(S(=O)(=O)NCC(C)NS(C)(=O)=O)cc1 (centres undefined) | -7.63% (inactive)
Cc1ccc(OC(=O)c2cncc(Br)c2)c(C)c1 | 14.1% (inactive)
Cc1cccc(/C=N/NC(=O)CNc2cccc3ccccc23)n1 | 17.8% (inactive)
CSc1ccccc1NC(=O)COC(=O)CCCOc1ccc(C)cc1 | -1.47% (inactive)
CCn1c2ccccc2c2cc(NC(=S)N3CCOCC3)ccc21 | 51.8% (active)
CCc1ccc2oc(-c3ccc(N)cc3)nc2c1 | 65.6% (active)
Fc1ccccc1COc1ccccc1CNCc1ccncc1 | 3.21% (inactive)
Cc1cc(O)c(C(=O)/C=C/c2c(F)c(F)c(F)c(F)c2F)c(=O)o1 | 19.1% (inactive)
NC(=O)c1oc2ccccc2c1NC(=O)CS(=O)(=O)c1ccccc1 | 6.4% (inactive)
COC(=O)c1c(NC(=O)c2ccc(S(=O)(=O)N3CCOCC3)cc2)sc2c1CCN(C(C)C)C2 | 8.38% (inactive)
S=C(Nc1ccc(Br)cc1)NC1CCN(Cc2ccccc2)CC1 | 3.13% (inactive)
O=C1OCCN1C(=O)[C@H]1[C@H](c2ccc(F)cc2)C(c2ccccc2)=NN1c1ccc(Br)cc1 | 41.6% (inactive)
O=C(Nc1ccccc1)c1ccc2c(c1)OCCCO2 | 51% (active)
CC1=C(C(=O)OCC2CCCCC2)C(c2ccc(F)cc2)NC(=O)N1 (centres undefined) | 23.5% (inactive)
COc1ccc(C(=O)O)cc1S(=O)(=O)NCc1cccnc1 | -0.937% (inactive)
CCn1c(=O)c(C(=O)NCc2ccc3c(c2)OCO3)c(O)c2ccccc21 | 28.6% (inactive)
O=C(Nc1ccc(Br)cc1)c1cc(S(=O)(=O)Nc2ccccn2)ccc1Cl | -0.209% (inactive)
CCCNC(=S)N1CCC(NC(=O)c2ccc(OC)cc2)CC1 | -9.98% (inactive)
CCc1ccc2c(c1)C1(NN=C(c3ccccc3)S1)C(=O)N2 (centres undefined) | 52.6% (active)
CC[C@]1(C(=O)OC)[C@H]2C(=O)N(Cc3ccccc3)C(=O)[C@H]2[C@H]2CN=C(SCc3ccc(Cl)cc3)N21 | 53.5% (active)
N#Cc1cccc(CSc2ncnc(N)n2)c1 | 10.7% (inactive)
Cc1nnc(NC(=O)CSc2nc(C3CCCCC3)nc3ccccc23)s1 | -0.646% (inactive)
CCn1cc(C(=O)NC2CCCCCC2)c(=O)c2cc(S(=O)(=O)N3CCCCC3)ccc21 | 12.1% (inactive)

SMILES | inhibition
O=C(CNC(=O)c1cccs1)N/N=C/c1cccc(Br)c1 | 16.1% (inactive)
Cc1ccc(-n2ncc(C(=O)NC3CC3)c2C2CCN(C(=O)OC(C)(C)C)CC2)c(C)c1 | 13.5% (inactive)
Cc1ccc(S(=O)(=O)N2CC(O)C[C@H]2C(=O)OCC(=O)Nc2ccc(N3CCOCC3)cc2)cc1C (some centres undefined) | 4.11% (inactive)
CC[C@]1(C(=O)OC)[C@H]2C(=O)N(Cc3ccccc3)C(=O)[C@H]2[C@H]2CN=C(SCc3ccccc3)N21 | 37.7% (inactive)
COc1ccc2nc(NC(=O)NC3CCCCC3)sc2c1 | 58.4% (active)
O=C(NCc1ccc2c(c1)OCO2)C1CCCN(S(=O)(=O)c2cccs2)C1 (centres undefined) | 7.36% (inactive)
Cc1ccc(S(=O)(=O)NC(C)C(=O)NCc2ccc(Cl)cc2)cc1 (centres undefined) | -2.23% (inactive)
Cc1cc(C(=O)COC(=O)C2CC2)c(C)n1-c1ccc(F)cc1 | 35.7% (inactive)
CCn1c(CSc2nncn2-c2ccc(OC)cc2)nc2cc(S(=O)(=O)N(C)C)ccc21 | 8.84% (inactive)
O=C(COC(=O)Cc1ccc([N+](=O)[O-])cc1)NC1CCCCCC1 | 19.1% (inactive)
O=C(Nc1cccc(F)c1)NC1CCCc2ccccc21 (centres undefined) | 19.8% (inactive)
Cc1c(CN2CCC(n3nccc3NC(=O)CCc3ccccc3)CC2)cnn1C | 3.04% (inactive)
Cc1cccc(-c2nc3ccccc3c(=O)n2NC(=O)Cc2ccc(Cl)cc2)c1 | 23.4% (inactive)
Cc1ccc(C(=O)N/C(=C\c2ccco2)C(=O)NC2CCS(=O)(=O)C2)cc1 (centres undefined) | 24.1% (inactive)
N#C/C(=C\c1ccccc1C(F)(F)F)C(=O)Nc1ccccc1F | 71.2% (active)
COc1cc(OC)c2c(-c3cccc(-c4cccc(N)c4)c3)cc(=O)oc2c1 | 35.7% (inactive)
O=C(Nc1ccccc1N1CCOCC1)c1ccncc1 | -8.11% (inactive)
Cc1cc(=O)cc(C)n1-c1ccc(Cl)c(Cl)c1 | 1.14% (inactive)
CC(C)S(=O)(=O)c1csc(NC(=O)Nc2ccc(Cl)cc2)c1Cl | 22.2% (inactive)
COc1ccc(C(=O)CC(=O)c2ccc(C)cc2)c(O)c1 | 29.8% (inactive)
Cc1cccc(CC(=O)N2CCN=C2SCc2ccc([N+](=O)[O-])cc2)c1 | -3.28% (inactive)
Cc1ccc(CNC(=O)c2cccnc2Cl)cc1 | -14.6% (inactive)
CCc1ccc(OCC(=O)N(Cc2ccccc2)C2CCS(=O)(=O)C2)cc1 (centres undefined) | 9.11% (inactive)
NC(=O)COc1ccc(/C=N/NC(=O)C2CCCN2S(=O)(=O)c2ccc(Cl)cc2)cc1 (centres undefined) | 4.5% (inactive)
